M18AAP inhibitor – blocks P. falciparum M18 aspartyl aminopeptidase; recombinant PfM18AAP, H-Glu-NHMec fluorogenic cleavage; inhibition, % at 7.35 µM; 1.2% of 290,000 active;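 active means inhibition above the campaign mean inhibition over all tested compounds plus 3 SD, cut at about 28% in these data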
JMJD2C inh – blocks human GASC-1 demethylase activity | Q9H3R0 | GST-JMJD2C(1-420) H3K9me3 demethylation, DELFIA europium | inhibition, % at 2.35 µM | 0.069% of 330,000 active | AID 2099;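 active means more than half of a compound's replicate wells show inhibition beyond 50%, single wells judged on their own value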;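 further: signal counts dimethyl H3K9 product captured on neutravidin plate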
Target sequence (Q9H3R0 1-420 limits assumed): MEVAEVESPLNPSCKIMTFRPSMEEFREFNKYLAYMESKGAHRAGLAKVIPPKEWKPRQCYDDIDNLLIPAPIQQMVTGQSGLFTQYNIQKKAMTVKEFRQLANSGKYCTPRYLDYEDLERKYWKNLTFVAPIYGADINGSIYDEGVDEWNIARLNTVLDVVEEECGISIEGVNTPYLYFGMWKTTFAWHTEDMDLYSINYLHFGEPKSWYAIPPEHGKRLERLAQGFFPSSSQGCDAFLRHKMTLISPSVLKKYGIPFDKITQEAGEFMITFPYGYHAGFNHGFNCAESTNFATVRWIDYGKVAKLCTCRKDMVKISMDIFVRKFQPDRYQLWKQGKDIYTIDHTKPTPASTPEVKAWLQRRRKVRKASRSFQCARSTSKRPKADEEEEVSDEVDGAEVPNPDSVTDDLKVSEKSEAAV
Exocytosis inh – lytic granule exocytosis inhibition. TALL-104 LAMP-1 surface exposure, flow cytometry; cells stimulated with thapsigargin and PMA. inhibition, % at 10 µM. 0.66% of 360,000 active. AID 651702;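 active means inhibition above about 55%, limit read from the data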
SMARCA2 activ – SMARCA2 function activation, primary screen | AID 652017 | 1% of 370,000 active | activation, % at 9.1 µM | MG213 cells, MMTV-luciferase reporter, dexamethasone, overnight; in the data active means activation above about 7.8%
ALR inh – blocks human ALR sulfhydryl oxidase activity. purified ALR, DTT oxidation, H2O2 HRP-luminol luminescence. P55789. 3.8% of 290,000 active. inhibition, % (no concentration beside the values). AID 485317;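 active means mean replicate inhibition above about 79%, with every replicate also reaching it, limit read from the data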
Target sequence (P55789 whole entry, looked up): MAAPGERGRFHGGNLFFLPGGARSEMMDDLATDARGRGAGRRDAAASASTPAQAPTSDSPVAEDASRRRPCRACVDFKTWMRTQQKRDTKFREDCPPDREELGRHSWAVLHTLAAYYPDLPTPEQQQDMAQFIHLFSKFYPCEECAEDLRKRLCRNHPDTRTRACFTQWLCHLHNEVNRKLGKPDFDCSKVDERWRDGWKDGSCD
MIN6 prolif – MIN6 beta-cell proliferation induction. MIN6 cells proliferation, ATPlite luminescence, 48 h; cells starved in 0.2% serum; 100% = growth in 10% serum. proliferation, % at 10 µM. 0.29% of 330,000 active. AID 2380;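 active means compounds whose signal lies at least 3.5 SD above the mean of all wells on their plate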
Large screens that a line does not name were inactive. This is a sample that favours compounds with a hit; in the whole collection about 5.4% have one here.

CC(C)OCCCn1c(-c2ccco2)nc2nc3ccccc3nc21	SMARCA2 activ 7.9, ALR inh 98
C=CCC(CC(O)COCCC)C(=O)NNC(=S)Nc1ccccc1 (configuration not stated)	M18AAP inhibitor 30, ALR inh 98
COc1ccc(S[C@]2(C(=O)N3CCOCC3)CC(=O)N(C(=O)Nc3ccc(C)c(Cl)c3)[C@@H]2c2ccc(OC)cc2)cc1	none (no result: M18AAP inhibitor, JMJD2C inh, Exocytosis inh, ALR inh, MIN6 prolif)
CCCCNc1c(-c2ccc(OC)c(Sc3ccc(OC)cc3)c2)nc2cnccn12	none (no result: M18AAP inhibitor, JMJD2C inh)
COc1ccccc1NC(=O)Nc1ccccc1C#N	none
Cc1ccc(C)c(NC(=O)C2CCCN2S(=O)(=O)c2cccnc2)c1 (configuration not stated)	none (no result: M18AAP inhibitor, JMJD2C inh, Exocytosis inh, ALR inh, MIN6 prolif)
O=[N+]([O-])c1ccc(CNc2ccc(Cl)cc2)s1	ALR inh 81.2
O=C(CSc1nnc(-c2cccs2)o1)c1ccc2c(c1)OCO2	none (no result: M18AAP inhibitor, JMJD2C inh, Exocytosis inh, ALR inh, MIN6 prolif)
OC(CN1c2ccccc2Sc2ccccc21)Cn1nnc2ccccc21 (configuration not stated)	ALR inh 98.1
CCNC(=S)N/N=C(\C)c1ccc(N2CCOCC2)cc1	M18AAP inhibitor 29
CC1=C2N=C(N)N(Cc3ccccc3)C(Cc3ccccc3)C2n2c(=O)n(-c3ccccc3)c(=O)n2C1 (configuration not stated)	none (no result: M18AAP inhibitor, JMJD2C inh, Exocytosis inh, ALR inh, MIN6 prolif)
COc1ccc(S(=O)(=O)Oc2c(OC)cc(C(=S)N3CCOCC3)cc2OC)cc1	M18AAP inhibitor 28.2
Oc1c(C=C2N=c3ccccc3=N2)sc(=S)n1C1CCCC1	none
COc1ccc(C2=CSC3=NCCN23)cc1OC	ALR inh 96
O=C(N/N=C\c1c(O)ccc2ccccc12)c1cncc(Br)c1	Exocytosis inh 80
Cc1ccc(Oc2ccc(-c3nc(N)nc(N)n3)cc2)cc1	none (no result: JMJD2C inh)
O=C(CCN1C(=O)c2ccccc2S1(=O)=O)Nc1ccccc1	none
CCOc1cc(C=NNC(=O)c2cccc(S(=O)(=O)N3CCCC3)c2)ccc1O	ALR inh 95 (no result: M18AAP inhibitor)
O=C(Nc1ccc(Oc2ccccc2)cc1)C1CCN(c2nnc(-n3cccc3)s2)CC1	none (no result: M18AAP inhibitor, JMJD2C inh, Exocytosis inh, ALR inh, MIN6 prolif)
CC(Oc1ccc(Br)cc1)C(=O)NNC(=O)CCN1CCN(c2ccccc2)CC1 (configuration not stated)	ALR inh 95.2 (no result: M18AAP inhibitor)
O=C(CN1CCc2onc(-c3ccc(-n4cc(-c5ccccc5)nn4)cc3)c2C1=O)N1CCOCC1	none (no result: M18AAP inhibitor, JMJD2C inh, Exocytosis inh, ALR inh, MIN6 prolif)
COc1ccc(/C=N/NC(=O)c2ccccc2O)cc1CN1CCOCC1	none
COc1cccc(/C=N/n2c(-c3n[nH]c4c3CCC4)n[nH]c2=S)c1OC	none
S=c1nc(-c2ccccc2)c(-c2ccccc2)n[nH]1	ALR inh 86
C#CCNC(=O)C[C@H]1C[C@@]2(C(=O)OC)C(=C[C@H](COCc3ccccc3)O[C@@H]2C)N(Cc2ccco2)C1=O	none (no result: M18AAP inhibitor, JMJD2C inh, Exocytosis inh, ALR inh, MIN6 prolif)
COc1ccc2c(/C=N/NS(=O)(=O)c3ccc(C)cc3)c[nH]c2c1	Exocytosis inh inconclusive, ALR inh 89
CNC(=O)C[C@H]1CC[C@H]2[C@@H](COc3ccc(NC(=O)Nc4ccccc4)cc3C(=O)N2C)O1	none (no result: M18AAP inhibitor, JMJD2C inh, Exocytosis inh, ALR inh, MIN6 prolif)
Cn1c(=S)c2[nH]c(SCc3cccnc3)nc2n(C)c1=O	none (no result: M18AAP inhibitor, JMJD2C inh, ALR inh, MIN6 prolif)
COc1ccc(-c2cc(C(=O)NN=Cc3cccn3C)[nH]n2)cc1	none (no result: M18AAP inhibitor, JMJD2C inh, Exocytosis inh, ALR inh, MIN6 prolif)
O=C(NCc1ccccc1)c1sc(=S)n2c1[nH]c(=O)c1ccccc12	ALR inh 98
COc1ccc(C=Nc2cccnc2N)cc1	M18AAP inhibitor 31 (no result: SMARCA2 activ)
Cc1nc(-c2ccc(NC(=O)CC(C)C)cc2)cs1	ALR inh 100
Cc1oc(-c2ccc(Cl)cc2)nc1CSCC(=O)NC1CCN(Cc2ccccc2)CC1	ALR inh 97.7
CCOc1ccc2nc(SCC(=O)Nc3cccc(S(=O)(=O)NC4=NCCCCC4)c3)[nH]c2c1	ALR inh 92
Cc1cc(=O)n(Cc2ccccc2)c2c(C)cccc12	none
O=C(Nc1cccc(Cl)c1)OC1CCC12CCC(c1ccccc1)CC2 (configuration not stated)	none (no result: M18AAP inhibitor, JMJD2C inh, Exocytosis inh, ALR inh, MIN6 prolif)
C=CCN1C(c2ccccc2)=CS/C1=C(/C#N)c1nnc(N2CCOCC2)n1-c1ccccc1	ALR inh 99
CN(C)c1ccc(/C=N/NC(=O)c2ccccc2)cc1	none (no result: ALR inh)
CN(C)c1ccc(C(=O)OCC(=O)NCCC2=CCCCC2)cc1	none
O=C(OCc1ccc(Br)cc1)c1ccncc1	none
O=Nc1c(-c2cccc([N+](=O)[O-])c2)nc2ncccn12	Exocytosis inh 74 (no result: ALR inh)
COc1cc(-c2n[nH]c(=S)n2C(C)c2ccccc2)cc(OC)c1OC (configuration not stated)	ALR inh 93
CCCn1nnnc1NCc1ccc(N(CC)CC)cc1	ALR inh 98
COc1ccc(NC(=O)C/C(C)=N/NC(=O)c2cnccn2)cc1	none
CCOC(=O)c1nnn(-c2nn3nnnc3c3ccccc23)c1C	ALR inh 98
Cc1cccnc1NC(=S)Nc1ccc(F)cc1F	none
NC(=O)c1ccsc1N	ALR inh 98.3 (no result: Exocytosis inh, SMARCA2 activ)
COC(=O)c1cc2c(c3c4cc(OC)ccc4n(S(=O)(=O)c4cccc(C)c4)c13)C(=O)N(Cc1ccc(N(C)C)cc1)C2	none (no result: M18AAP inhibitor, JMJD2C inh, Exocytosis inh, ALR inh, MIN6 prolif)
C=CCN(C)CC#CCCCCl	none (no result: M18AAP inhibitor, JMJD2C inh, Exocytosis inh, ALR inh, MIN6 prolif)
Cc1ccc(NC(=O)CSc2ccccc2)cc1S(=O)(=O)N1CCCCC1	none (no result: M18AAP inhibitor)
Cc1ccccc1NC(=O)Nc1ccc2c(c1)C(=O)N(C)[C@H]1CC[C@H](CC(=O)NCC3CC3)O[C@@H]1CO2	none (no result: M18AAP inhibitor, JMJD2C inh, Exocytosis inh, ALR inh, MIN6 prolif)
COC(=O)c1cc(-c2ccc(C)c3ccccc23)c(=O)n2c1CCC2	none (no result: M18AAP inhibitor, JMJD2C inh, Exocytosis inh, ALR inh, MIN6 prolif)
CCOC(=O)C1CCN(C(=S)Nc2ccccc2)CC1	none
CC(C)(C)N1Cc2nnn(Cc3ccccc3)c2-c2cc(N3CCCCC3)ccc2S1(=O)=O	none (no result: M18AAP inhibitor, JMJD2C inh, Exocytosis inh, ALR inh, MIN6 prolif)
COc1ccc(-c2nc3cnccn3c2Nc2ccc3c(c2)OCO3)cc1	ALR inh 87
Cc1oc(-c2ccc(Cl)cc2)nc1CS(=O)CC(=O)NCCCN1CC(C)CC(C)C1 (configuration not stated)	none
COc1cc(/C=C2\C(=O)N(c3ccc(NC(C)=O)cc3)N=C2c2ccccc2)ccc1O	ALR inh 95
CN(C)c1ccc(/C=N/NC(=O)Cn2nnc3ccccc32)cc1	ALR inh 99
CN1C(=O)c2cc(NC(=O)Nc3ccccc3F)ccc2OC[C@H]2O[C@@H](CC(=O)NCc3ccc(-c4ccccc4)cc3)CC[C@@H]21	none (no result: M18AAP inhibitor, JMJD2C inh, Exocytosis inh, ALR inh, MIN6 prolif)
CCOc1cc(/C=N/NC(=O)C(=O)N2CCCC2)ccc1O	ALR inh 99
O=C(CCN1CCN(C(c2ccccc2)c2ccccc2)CC1)N/N=C/c1ccc(O)cc1O	none

Compound activity as filed in PubChem BioAssay.
